The record followed here is the supplement of paper PMC4206467.

The subject of the experiment is Perkinsus marinus PRA240. Briefly: ATP content (proliferation) relative to DMSO control; higher = more parasite growth (less inhibition). Conditions: 20 µM; 4 days. As for the experimental part:
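Perkinsus marinus PRA240 trophozoites (2-5x10^6 cells/ml, 100 µl, 96-well) were exposed once to MMV Malaria Box compounds at 20 µM (0.1% DMSO) in triplicate. ATP content (ATPlite bioluminescence) was read at day 4 post-exposure and normalised to DMSO + cells control wells (100% activity). Compounds were identified by joining plate and well to the Malaria Box list.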
For the molecule `CCn1nc(-c2ccc(C(=O)OC)cc2)nc2c(=O)n(C)c(=O)nc1-2`, the ATP content stood at 1.37%. `COc1cccc(Cn2c(Oc3ccccc3)nc3c2c(=O)n(C)c(=O)n3C)c1` returned an ATP content of 106%. The molecule `FC(F)(F)c1cccc(Nc2nc3ccccc3nc2Nc2cccc(C(F)(F)F)c2)c1` had an ATP content of 155%. Under `COc1cccc(-c2nn(C)c3sc(C(=O)NCCN4CCN(c5ccccc5F)CC4)cc23)c1` stands 89.7%. Molecule `CCCOCc1cc(CN2CCN(c3cccc(Cl)c3)CC2)c(O)c2ncccc12` displayed an ATP content of 22.8%. `O=C(Nc1nc(-c2ccccn2)cs1)c1ccccc1Br` yielded an ATP content of 8.72%.

The molecule `COc1ccc(C(=O)NC(c2ccccc2Cl)c2cc(Cl)c3cccnc3c2O)cc1` (configuration not stated) returned an ATP content of 29.8%.

In the case of `COc1cc(OC)cc(N2C(=O)N(Cc3ccc(C(C)(C)C)cc3)c3ccccc3S2(=O)=O)c1`, the ATP content is 130%. As to `CCOC(=O)c1c(C)n(-c2ccccc2)c2ccc(OC(=O)c3cc(OC)c(OC)c(OC)c3)cc12`, the ATP content came out at 141%. `CCN(CC)CCCNc1ccnc2cc3ccccc3cc12`: the ATP content stood at 139%. For `CCOc1ccc2nc(C)cc(Nc3ccc(N(C)C)cc3)c2c1`, the ATP content stood at 86.6%.

The molecule `Cc1cc(C)c2nc(N3CCC(C(=O)NCCCN4CCC(N5CCCCC5)CC4)CC3)sc2c1` yielded an ATP content of 135%. In turn, `COCCN(C(=O)Cc1cccs1)C(C(=O)NCc1ccc(OC)cc1)c1ccc(C(C)C)cc1` (configuration not stated) registered an ATP content of 37.2%. The molecule `CN(C)c1ccc(N=Cc2ccc(N3CCOCC3)cc2)cc1` came in with an ATP content of 108%. In turn, `CCCCCCc1cc2cc(-c3nc4ccccc4[nH]3)c(=Nc3ccccc3C)oc2cc1O` returned an ATP content of 121%.

With `CCCn1c(=N)c(C(=O)NC2CCCCC2)cc2c(=O)n3cccc(C)c3nc21`, the ATP content was 64.4%. Under `Cc1cc(N2CCN(C3CCCC3)CC2)n2c(nc3ccccc32)c1C#N` stands 161%; under `COc1ccc(C2N(C)c3ccccc3N2C)cc1`, 101%.

`O=C(Nc1ccc(Br)cc1)Nc1cccc(Cl)c1` came in with an ATP content of 142%. In the case of `CN1CCN(c2c3c(c(C#N)c4nc5ccccc5n24)CCC3)CC1`, the ATP content was 140%.

As for `CCN1CCN(c2cc(C)c3cc(NC(=O)c4ccc(OC)c(OC)c4)ccc3n2)CC1`, the ATP content was determined as 91.6%.

For the molecule `Cc1ccc(CSCc2ccc(C(=O)NC3CC3)o2)cc1`, the ATP content is 54.8%. Then `CCOc1cc(Br)c(C(C)NC(=O)c2cccc(OC)c2)cc1OCC` (configuration not stated), with 115%; and `CC(C)=CCN1CCC(C(=O)Nc2ccc(-c3nc4ccccc4[nH]3)cc2)CC1`, with 81.5%; and `Brc1ccc(Nc2nc3ccccc3nc2Nc2ccc(Br)cc2)cc1`, with 18.3%. Then `COc1ccc(-c2nonc2NC(=O)c2cccc(Cl)c2)cc1OC`, with 135%. `CCOc1cccc(C(=O)Nc2ccc(-c3nc4ccccc4[nH]3)cc2)c1` returned an ATP content of 143%. Under `N=c1c2ccccc2nnn1-c1cccc(C(F)(F)F)c1` stands 67.7%; under `CCCCCCn1c(=N)n(CC(O)COc2cccc(C)c2)c2ccccc21` (configuration not stated), 96.7%. `CCn1c2c(c(=N)c3c1CCC3)CCCC2`: the ATP content amounted to 96.7%. On to `COc1cc2c(cc1OC)C1=NNC(=O)C1=NC(C)(C)C2`, for which the ATP content was 42.2%.

With `CCCCCCc1cc2cc(-c3csc(C=Cc4ccccc4)n3)c(=O)oc2cc1O`, the ATP content turned out to be 137%. As for `O=C(Nc1cccc(C(F)(F)F)c1)c1cc(Cl)ccc1O`, the ATP content was 2.99%. In turn, `FC(F)(F)c1cccc(CNC2CCN(CCc3ccccc3)CC2)c1` had an ATP content of 95.6%.

In turn, `O=c1nc(C=Cc2ccc(Cl)cc2)oc2ccccc12` gave an ATP content of 22.2%. Molecule `CC(C)(C)CC(C)(C)NCC(O)COc1ccc(Cl)cc1Cl` (configuration not stated) registered an ATP content of 123%. On to `COc1ccc(CN2CCCC(C(=O)c3ccc(C(F)(F)F)cc3)C2)c(O)c1` (configuration not stated), for which the ATP content worked out at 117%.
